Shown are actives, neighbours in structure and some others; about 3% of the full set was active somewhere.
SENP6 inh = SENP6 protease inhibition; Q9GZR1; AID 2599; inhibition, % at 10 µM; Recombinant SENP6 catalytic domain, aminoluciferin luminescence; hit rate 1.8% among 330,000;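 active = inhibition above about 50% at the single tested dose, limit read from the data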
Target sequence (Q9GZR1 628-1112 limits assumed): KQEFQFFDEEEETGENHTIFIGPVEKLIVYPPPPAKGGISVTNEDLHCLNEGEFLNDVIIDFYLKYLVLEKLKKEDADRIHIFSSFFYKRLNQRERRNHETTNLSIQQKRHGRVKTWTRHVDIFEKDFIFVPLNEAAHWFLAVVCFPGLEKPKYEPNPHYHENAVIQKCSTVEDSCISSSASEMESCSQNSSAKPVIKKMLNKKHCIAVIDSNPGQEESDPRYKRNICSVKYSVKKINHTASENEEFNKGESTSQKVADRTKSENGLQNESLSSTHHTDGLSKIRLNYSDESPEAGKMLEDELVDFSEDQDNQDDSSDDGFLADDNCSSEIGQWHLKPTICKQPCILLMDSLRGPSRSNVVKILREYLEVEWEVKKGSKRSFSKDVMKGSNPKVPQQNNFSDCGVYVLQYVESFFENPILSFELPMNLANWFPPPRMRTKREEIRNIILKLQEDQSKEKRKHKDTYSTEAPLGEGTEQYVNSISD
SENP8 block-1 = SENP8 (human) protease inhibition | hit rate 0.64% among 360,000 | recombinant SENP8, Nedd8 substrate fluorescence | AID 602440 | inhibition, % at 20 µM; in the data active = inhibition mostly above about 40%, no sharp cut-off; inactive = mostly below about 27%
TRAIL sens C8 = sensitizes caspase-8 expressing cells to TRAIL. NB7+C8 cells + TRAIL, ATPlite viability luminescence. AID 624354. hit rate 1% among 360,000. inhibition (viability loss, TRAIL sensitization), % at 10 µM;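 active = compounds causing at least 50% loss of cell viability in the single-dose screen, relative to plate controls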
PPC-1+TRAIL kill = compounds killing PPC-1 cancer cells with TRAIL present (potentiator screen, no TRAIL-free arm); cell killing (% activity), % at 4 µM or 5 µM; AID 1443; PPC-1 cells + TRAIL, ATPLite viability luminescence; hit rate 0.41% among 220,000;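 active = cell killing above 50% in the first pass at 4 µM, then a duplicate retest at 5 µM averaging 50% or more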
SENP7 inh = inhibitors of human SENP7 protease; recombinant SENP7, Z-RLRGG-aminoluciferin luminescence, 40 min; inhibition, % at 5 µM; hit rate 1.5% among 330,000;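 active = inhibition above about 50% at the single test dose, limit read from the data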
SENP8 block-2 = SENP8 protease inhibition. AID 2540. purified SENP8, Z-RLRGG-aminoluciferin cleavage, luminescence. hit rate 1.2% among 330,000. Q96LD8. inhibition, % at 10 µM; in the data active = inhibition above about 50%
SENP8 confirm = confirmation of human SENP8 protease inhibitors | inhibition, % at 12.5 µM | hit rate 40% among 6,200 | shares compounds with SENP7 inh | Recombinant SENP8, Z-RLRGG-aminoluciferin luminescence, 60 min;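 active = mean inhibition across replicates above about 50%, limit read from the data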
SENP6 confirm = human SENP6 inhibition, confirmed; shares compounds with SENP7 inh; recombinant SENP6, Z-RLRGG-aminoluciferin luminescence; inhibition, % at 12.5 µM; hit rate 58% among 6,200; AID 488915
SENP7 confirm = confirmation of human SENP7 protease inhibitors. shares compounds with SENP7 inh. recombinant SENP7, Z-RLRGG-aminoluciferin luminescence, 40 min. inhibition, % at 12.5 µM. hit rate 69% among 6,200. AID 488917
Casp3 select = selectivity test for SENP inhibitors: human caspase-3 inhibition; inhibition, % at 12.5 µM; hit rate 60% among 6,200; AID 488918; purified caspase-3, Z-DEVD-aminoluciferin luminescence, 60 min; shares compounds with SENP7 inh;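 active = mean inhibition above about 50%, limit read from the data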
Target sequence (P42574 28-227 limits assumed): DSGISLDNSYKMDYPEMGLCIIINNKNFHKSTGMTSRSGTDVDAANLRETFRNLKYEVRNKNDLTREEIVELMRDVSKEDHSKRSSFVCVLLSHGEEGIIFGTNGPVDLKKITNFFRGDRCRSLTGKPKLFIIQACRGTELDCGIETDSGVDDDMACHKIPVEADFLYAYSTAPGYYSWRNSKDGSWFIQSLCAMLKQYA
SENP luc ctr = luminescence interference (SENP counter-screen). Pre-incubated SENP8/Z-RLRGG-aminoluciferin, luciferase luminescence interference. inhibition, % at 12.5 µM. AID 488919. shares compounds with SENP7 inh. hit rate 39% among 6,200;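 active = mean inhibition above about 50% when retested at one dose, limit read from the data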
Hits are given with their value; n = inactive; x = not tested or not shown.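 Rule for the calls, unless noted: active = mean inhibition above about 50% in the one-dose retest (limit read from the data); inactive = the rest.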

SMILES | SENP6 inh | SENP8 block-1 | TRAIL sens C8 | PPC-1+TRAIL kill | SENP7 inh | SENP8 block-2 | SENP8 confirm | SENP6 confirm | SENP7 confirm | Casp3 select | SENP luc ctr
COCOCCn1cc(CN2CCS(=O)(=O)N(Cc3ccc(-c4ccc(OC)c(OC)c4)cc3)C(C)C2=O)nn1 (stereo not given) | x | n | n | x | x | x | x | x | x | x | x
c1ccc(C2CSc3ccccc3N2)cc1 (stereo not given) | 72 | n | n | x | n | n | n | n | n | n | n
COc1ccc(C(=O)Nc2nnc(SCC(=O)NCc3ccco3)s2)c(OC)c1 | 57 | n | 59 | x | 52 | n | n | n | 68 | 59 | n
CCOC(=O)N=S(N)(=O)c1ccc(Cl)cc1 (stereo not given) | n | n | n | n | n | 51 | n | n | n | n | n
Cn1c(-c2ccc(Br)o2)nc2ccccc21 | 96.9 | n | 52.0 | n | 98.7 | 95.3 | n | 97.7 | 102.6 | 98.5 | 95.0
O=C(c1ccccc1)c1nnc(-c2ccncc2)o1 | 58 | n | n | n | 57 | n | 68 | 64 | 86 | 88 | 57
Clc1ccc(-c2nnc(-c3ccccc3Cl)o2)cc1 | 83 | n | n | n | 87 | 50 | n | n | 52 | n | n
O=C(CCCN1C(=O)/C(=C/c2cccc(Br)c2)SC1=S)N1CCOCC1 | 64 | n | n | x | n | n | n | 58 | 65 | n | n
CS(=O)(=O)c1ccc(N2CCN(S(=O)(=O)c3cccs3)CC2)c([N+](=O)[O-])c1 | n | n | n | x | n | n | x | x | x | x | x
CN1/C(=C/c2cccc[n+]2CCO)Sc2ccccc21 | n | n | n | x | n | n | x | x | x | x | x
O=C(/C=C/[C@H]1O[C@@H](n2cnc3c(NC(=O)c4ccccc4)ncnc32)[C@H](O)[C@@H]1O)NCc1cccc2ccccc12 | x | n | n | x | x | x | x | x | x | x | x
CC1(C(=O)NS(=O)(=O)c2cccc(Cl)c2)CCN1C(=O)c1ccccc1CCc1ccccc1 (stereo not given) | x | n | n | x | x | x | x | x | x | x | x
O=C(N/N=C/c1cccc(Oc2ccccc2)c1)c1ccccc1F | n | n | n | x | n | n | x | x | x | x | x
COC(=O)[C@]12CCCCC=C1N(Cc1ccco1)C(=O)[C@H](CC(=O)N1CCCCC1)C2 | x | n | n | x | x | x | x | x | x | x | x
CCc1noc(C)c1C(=O)Nc1nc2ccc(F)cc2s1 | 81 | n | n | x | 66 | 64 | 76 | 76 | 94 | 75 | 71
Cc1cc(Cl)ccc1OC(C)C(=O)Nc1cnn(CCCC(=O)O)c1 (stereo not given) | n | n | n | x | n | n | x | x | x | x | x
Cc1[nH]n(-c2ccccc2)c(=O)c1N=Nc1ccccc1 | n | n | n | n | n | n | x | x | x | x | x
COc1ccc(NC(=O)[C@@H]2O[C@H](CO)[C@H](O)[C@H](O)[C@H]2O)cc1F | x | n | n | x | x | x | x | x | x | x | x
O=C(Nc1ccc2ccccc2n1)C1CCCCC1 | 60 | n | n | n | 74 | n | 61 | 58 | 88 | 74 | 68
Nc1[nH]c(=O)nc(Nc2ccccc2)c1N=O | n | n | n | x | n | n | x | x | x | x | x
CCOC(=O)c1[nH]c2ccc(OC)cc2c1NC(=O)/C=C/c1ccc2c(c1)OCO2 | n | n | n | n | n | n | x | x | x | x | x
Cc1cccc(C)c1NC(=O)c1nc(S(=O)(=O)Cc2ccccc2)ncc1Cl | n | n | n | x | n | n | x | x | x | x | x
O=C(Nc1ccc(Cl)cc1Cl)c1ccc2c(c1)OCCO2 | 93 | n | 53 | x | 92 | 90 | 66 | 84 | 95 | 88 | n
O=C(/C=C/c1ccc(Cl)cc1)NC(=S)Nc1ccc(NC(=O)c2ccco2)cc1 | x | n | n | n | x | x | x | x | x | x | x
CC(C)c1ccc(Nc2nnc(SCC(=O)NCC3CCCO3)s2)cc1 (stereo not given) | n | n | n | x | n | n | x | x | x | x | x
SMILES | SENP6 inh | SENP8 block-1 | TRAIL sens C8 | PPC-1+TRAIL kill | SENP7 inh | SENP8 block-2 | SENP8 confirm | SENP6 confirm | SENP7 confirm | Casp3 select | SENP luc ctr
CCCc1[nH]n(-c2nc3ccccc3s2)c(=O)c1C=NCCCN(CC)CC | 68 | n | n | n | n | n | n | n | n | 60 | 57
O=[N+]([O-])c1ccc(COP(=O)(O)OCc2ccc([N+](=O)[O-])cc2)cc1 | n | n | n | x | n | n | x | x | x | x | x
CC(=O)N(C)c1ccc(C=C2C=Cc3ccccc32)cc1 | x | n | n | x | x | x | x | x | x | x | x
O=C(/C=C/Nc1ccccc1)c1ccccc1 | 99.8 | n | 63.9 | n | 96.2 | 92.9 | 90.4 | 96.2 | 101.1 | 95.6 | 53.9
Cc1cccc(C(=O)OCC(=O)N(CC(C)C)c2c(N)n(Cc3ccccc3)c(=O)[nH]c2=O)c1O | n | n | n | x | n | n | x | x | x | x | x
c1ccc([C@H]2CN3C(=N2)Sc2ccccc23)cc1 | 93 | n | n | x | 88 | 89 | 93 | 93 | 100 | 88 | 92
COc1cccc2cc(C(=O)c3ccccc3)oc12 | 73 | n | n | n | 62 | 61 | n | 60 | 84 | 61 | 64
COc1ccc(C)cc1NC(=O)c1cc(S(=O)(=O)N2CCOCC2)cn1C | n | n | n | x | n | n | x | x | x | x | x
CC(C)OC(=O)CSc1ncnc2c1cnn2-c1ccccc1 | n | n | n | n | 52 | n | n | n | n | n | n
Cc1cc(C)c(O)c(-c2cc(C(=O)Nc3cccnc3)[nH]n2)c1 | 68 | n | n | n | n | n | n | n | 73 | n | n
O=C(OCC(=O)N(CCc1ccccc1)Cc1ccccc1)c1ccc(F)c(S(=O)(=O)N2CCOCC2)c1 | x | n | n | x | x | x | x | x | x | x | x
Nc1nc(SCC(=O)N2CCCC2)[nH]c(=O)c1-c1ccccc1 | n | n | n | n | n | n | x | x | x | x | x
Cc1ccc(-c2csc(NC(=O)c3ccc(F)cc3)c2C(=O)O)cc1 | 94 | n | n | x | 58 | 90 | n | 91 | 90 | 89 | 68
Cc1cc(O)c(-c2cc(C(=O)Nc3cccnc3)[nH]n2)cc1C | n | n | n | n | 71 | n | n | n | 66 | n | n
COc1cccc(-c2nc(-c3ccccc3)no2)c1 | 95 | n | n | n | 95 | 89 | 87 | 93 | 98 | 85 | 83
COc1ccc(OC)c(S(=O)(=O)NC(=O)C2(C)CCN2C(=O)C2(c3ccc(Cl)cc3)CC2)c1 (stereo not given) | x | n | n | x | x | x | x | x | x | x | x
Cc1ccc(CONC(=O)c2cccc(C)c2)cc1 | 65 | n | n | x | n | n | n | n | 78 | 77 | 56
COC(=O)[C@]1(C)N[C@H](CN(C)C(=O)c2ccccc2)[C@@H]2C(=O)N(C)C(=O)[C@@H]21 | n | n | n | x | n | n | x | x | x | x | x
CC(C)C[C@H](NC(=O)[C@@H]1Cc2c([nH]c3ccccc23)C2c3ccccc3C(=O)N21)C(=O)N1CCC[C@@H]1C(=O)O (stereo not given in full) | n | n | n | x | n | n | x | x | x | x | x

Screening results as filed in PubChem BioAssay.
